HepG2 tox: HepG2 cytotoxicity, counter-screen for TGF-b inhibitors; AID 588856; Potency, µM (top dose mostly 46.1 µM), without a hit: top-dose activity change, negative = cytotoxicity, usual class: cytotoxic; HepG2 CAGA-GFP viability, ATP luminescence, 18 h; 410,000 tested, 0.76% active
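CellTiter-Glo luminescence gave cytotoxicity after 18 hours at 37 degrees C. The cells were HepG2 CAGA-GFP in 1% FBS DMEM, stimulated with 500 pg/mL TGF-beta after compound addition. %Activity was normalised to no-cell wells (complete cell-killing) and DMSO (no toxicity), and curves were fitted and classified.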
TGFb SMAD3 inh: inhibitors of TGF-b signaling; HepG2 CAGA-GFP TGF-b/SMAD3 reporter, GFP fluorescence, 18 h; TGF-beta stimulated, 500 pg/mL final; Potency, µM (series often up to 46.1 µM), without a hit: at the highest dose activity, negative = inhibition, actives largely listed as inhibitors; 410,000 tested, 1.2% active; also: % is scaled to controls: 0 for no effect and ±100 for the full control effect; nearly all actives have a fitted effect of over 65% in size
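First, reporter cells (HEPG2 CAGA-GFP) rested 2 h at 37 degrees C. Next, compounds were pinned in and TGF-beta added to 500 pg/mL final. After 18 h, GFP was imaged per cell and summed per well.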
TDP1 cell CPT: DT40-hTDP1 cell growth loss with CPT; chicken DT40 Tdp1-/-;hTDP1 cells + 20 nM CPT, ATP luminescence, 48 h; AID 686979; 420,000 tested, 12% active; Potency, µM (titrated, usually from 46.2 µM), inactives show at the top dose activity change, negative = growth inhibition, actives largely listed as inhibitors; also: % is scaled to controls: 0 for no effect and ±100 for the full control effect; nearly all actives have a fitted effect of over 55% in size
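Chicken DT40 Tdp1-/- cells complemented with human TDP1, 400 cells/well, exposed to compounds plus 20 nM camptothecin for at least 48 h at 37 C; viability read as ATP content by CellTiter-Glo luminescence.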
ATXN2 expr inh: inhibitors of ATXN2 expression. HEK-293 ATXN2-luciferase reporter, luminescence, 24 h. Potency, µM (top dose mostly 57 µM), inactives show top-dose activity change, negative = inhibition, hits mostly inhibitors. 360,000 tested, 0.72% active. AID 1745845; also: % is scaled to controls: 0 for no effect and ±100 for the full control effect; nearly all actives have a fitted effect of over 55% in size
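qHTS (up to 57 uM final) was run with 24 h compound exposure of reporter cells at 37 °C. Each well was multiplexed: SteadyGlo luminescence measured ATXN2-luciferase expression after a fluorogenic Gly-Phe-AFC viability readout (25 uM final).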
S2 tox: reduces viability in counter-screen for ATXN expression inhibitors; S2 cells (HEK-293 line with an ATXN2-luciferase reporter) viability, CellTiter-Fluor protease fluorescence, 24 h; Potency, µM (doses to about 56.7 µM), hits mostly cytotoxic; 400,000 tested, 0.49% active; also: nearly all actives have a fitted effect of over 40% in size
TDP1 cell noCPT: qHTS for Inhibitors of human tyrosyl-DNA phosphodiesterase 1 (TDP1): qHTS in cells in absence of CPT. DT40 Tdp1-/- hTDP1 cells, no CPT, ATP luminescence, 48 h. Potency, µM (titrated, usually from 46.2 µM), inactives show at the top dose activity change, negative = growth inhibition, actives largely listed as inhibitors. 420,000 tested, 15% active. AID 686978, 2013; also: % is scaled to controls: 0 for no effect and ±100 for the full control effect; nearly all actives have a fitted effect of over 55% in size
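Stably hTDP1-transfected Tdp1-null chicken DT40 cells were treated with library compounds minus camptothecin and grown for at least 48 hr at 37 °C, after which cellular ATP was quantified by luminescence.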
* marks the source's active call; other numbers are inactive results; i = inactive; ? = inconclusive; nt = not tested or not shown; [ ] = another dose, or the depositor's remark. An excerpt weighted towards active compounds, which were near 17% of everything screened. Calls follow the shape of the dose curve; as a rule, active = well fitted curve in the direction sought with a large enough effect; inconclusive = small, poorly fitted or top-dose-only effect, or another doubt; inactive = no such curve, though single readings can be large; an effect the other way counts as inactive or inconclusive. Potency is read from the fitted curve at half-maximal effect.

SMILES	HepG2 tox	TGFb SMAD3 inh	TDP1 cell CPT	ATXN2 expr inh	S2 tox	TDP1 cell noCPT
CCOC(=O)[C@@H](C)N(Cc1ccc(OC)cc1)S(=O)(=O)N(Cc1ccccc1)[C@H](C(=O)OC)C(C)C	4%	?	?	-12%	i	-93%
COC(=O)[C@]12CCCCC=C1N(CCC1=CCCCC1)C(=O)[C@H](CC(=O)N1CCOCC1)C2	nt	nt	?	-2%	?	?
CCc1ccc(NC(=O)COC(=O)CCc2nc3cc(S(=O)(=O)N(CC)CC)ccc3n2C)cc1	-9%	-19%	1%	8%	i	-7%
O=C(c1cc2sccc2n1Cc1ccc(F)cc1)N1CCCc2ccccc21	-6%	-3%	?	-11%	i	23µM*
Cc1cccc(Nc2ncnc3c2cnn3C)c1C	-50%	-5%	-25%	nt	nt	?
COc1cc(C(=O)N/N=C/c2ccc(OC(=O)c3ccccc3Cl)cc2)ccc1O	-16%	0%	-21%	-2%	i	?
c1ccc2c(c1)nc(CN1CCOCC1)n1c3ccccc3nc21	6%	-1%	13µM*	1%	i	16µM*
CCN(CC)c1ccc(CN(C(=O)c2cccs2)C2CCS(=O)(=O)C2)cc1 (centres undefined)	-6%	2%	?	-6%	i	?
Cn1c(=O)c2c(nc(CN3CCc4ccccc4C3)n2Cc2ccc(F)cc2)n(C)c1=O	-6%	?	21µM*	1%	i	18µM*
N#Cc1ccsc1NC(=O)CN1CCN(c2ccc(O)cc2)CC1	-1%	3%	?	-17%	i	10µM*
Cc1ccc(-c2nnc(Nc3ccc(C(=O)N(C)C)cc3)c3ccccc23)cc1S(=O)(=O)N(C)C	-2%	-20%	23µM*	-1%	i	10µM*
CCCCCCCCCCCCCCCC(=O)NCCc1c[nH]c2ccccc12	-3%	-3%	-3%	7%	i	-11%
CCC(=O)N1CCN(c2nc(-c3ccc(Cl)cc3)cs2)CC1	2%	-3%	23µM*	?	i	23µM*
Cc1c(C)n(C)c2ccc(C(=O)NCCCN3CCN(c4ccccc4F)CC3)cc12	-21%	?	9.2µM*	-13%	i	?
COc1ccc(N2CCN(c3oc(Cc4cccc5ccccc45)nc3C#N)CC2)cc1	-2%	-3%	?	-4%	i	6.5µM*
Fc1ccccc1CNCCCSc1nnnn1-c1ccccc1	-24%	?	16µM*	-4%	i	?
CCCN1CNc2c(c(=O)[nH]c(=S)n2CCc2cc(C)ccc2C)C1	nt	nt	?	nt	nt	13µM*
O=C(Oc1ccc(/C=N/NC(=O)c2ccco2)cc1)c1ccccc1	-16%	0%	3%	nt	i	-17%
Cc1cccc(NC(=O)c2sc3nc(-c4ccccc4)cn3c2C)c1C	1%	-5%	0.52µM*	nt	nt	?
O=C(Cn1ccn(-c2ccc(F)cc2)c(=O)c1=O)Nc1ccc(F)cc1	5%	2%	9%	nt	nt	-5%
O=C(Nc1ccc2oc(-c3ccncc3)nc2c1)c1c(F)c(F)c(F)c(F)c1F	-30%	-6%	0.73µM*	5%	i	1.5µM*
CCOc1ccc(Nc2cc(C)nc3c(C)cccc23)cc1	-3%	?	?	-25%	?	?
CC(C)(C)OC(=O)NCc1ccc(CNC(=O)c2nc[nH]c2C(=O)N2CCN(C(=O)OC(C)(C)C)CC2)cc1	-3%	?	?	?	18µM*	18µM*
O=C(Nc1cccc(C(F)(F)F)c1)c1ccc2sc([C@H]3C[C@H](O)[C@@H](CO)O3)nc2c1	-20%	1%	?	-8%	i	23µM*
CC(=O)Nc1ccc(S(=O)(=O)N(Cc2ccccc2)C(C)C)cc1	2%	-7%	16µM*	-38%	i	21µM*
SMILES	HepG2 tox	TGFb SMAD3 inh	TDP1 cell CPT	ATXN2 expr inh	S2 tox	TDP1 cell noCPT
COc1ccc(C)cc1N(C(=O)COc1cccc(F)c1)c1nc2ccccc2s1	0%	-18%	?	2%	i	?
O=C1OC(O)c2cccc3cccc1c23 (centres undefined)	-30%	?	10%	nt	i	1%
Fc1ccc(NC(=S)N/N=C/c2cccc(Br)c2)c(F)c1	-2%	-6%	6.5µM*	-18%	i	4.1µM*
Cc1noc(C)c1S(=O)(=O)N1CCN(C(c2ccccc2)c2ccc(Cl)cc2)CC1 (centres undefined)	0%	13%	?	-3%	i	13µM*
Cc1cc(C)cc(NC(=O)N2CCC(N3CCN(Cc4ccccc4)C(=O)C3=O)CC2)c1	0%	-10%	-2%	11%	i	-11%
COc1cccc(CC(=O)Nc2nc(C)cs2)c1	-29%	7%	-22%	0%[11.3 µM]	i	-12%
COc1cc2c(cc1OC)C(c1cccc([N+](=O)[O-])c1)N(C(=O)CCC(=O)O)CC2 (centres undefined)	-6%	-1%	-5%	nt	i	-19%
Cc1cc(C)n(C2CC(=O)N(c3cccc(Cl)c3)C2=O)n1 (centres undefined)	-4%	0%	15µM*	-16%	i	?
COc1cc(-c2coc3c(C(=O)NCc4ccncc4)cccc23)ccc1O	-22%	0%	-99%	-7%	?	-91%
CC(=O)Nc1ccc(S(=O)(=O)N(Cc2cccnc2)Cc2cc3ccc(C)cc3[nH]c2=O)cc1	-18%	18%	?	nt	i	15µM*
CCN1CCOC(=O)C1CC(=O)Nc1ccccc1C(F)(F)F (centres undefined)	-50%	?	3.3µM*	2%	i	3.7µM*
COc1ccc(N2CCN(C(=O)c3cc(S(=O)(=O)N4CCC(C)CC4)cn3C)CC2)cc1	0%	?	23µM*	9%	i	21µM*
COc1ccc(NC(=O)C(CC(C)C)NS(=O)(=O)c2ccc3c(c2)oc(=O)n3C)cc1Cl (centres undefined)	-9%	-32%	-4%	-29%	i	-20%
CCCN1C(=O)CN(C2CCCCC2)C(=O)C1c1ccc(OC)c(OC)c1 (centres undefined)	-9%	-27%	-19%	-2%	i	-15%
O=C(Cc1ccc(F)cc1)N[C@@H]1c2ccccc2CC[C@H]1OCc1ccccc1	2%	0%	-16%	5%	i	-24%
CC(C)C(O)(C#CCN1CCCCCC1)c1ccccc1 (centres undefined)	8%	3%	3%	-6%	i	?
